The values that follow come from a collection of fitness landscapes (doi:10.1016/j.celrep.2020.107928).

Whole data set: some 81,000 sequences, median “one-hybrid fitness for binding parS DNA” near -0.17, cut for the highest 2% near 0.51. What follows is part of a selection rich in the highest values, with near analogues and random picks from the rest. Where only a bound is given, the exact number is not on record here.

Sequences and labels used below:
B1: Caulobacter ParB omega fusion; a variant is named by its letters at X, in order, B8GW30 (parent)
chain: MESVVVGEPGMSEGRRGLGRGLSALLGEVDAAPAQAPGEQLGGSREAPIEILQRNPDQPRRTFREEDLEDLSNSIREKGVLQPILVRPSPDTAGEYQIVAGERAWRAAQRAGLKTVPIMVRELDDLAVLEIGIIENVQRADLNVLEEALSYKVLMEKFERTQENIAQTIGKSXSHVANXMRLLXLPDEVQSYLVSGELTAXHARAIAAAADPVALAKQIIEGGLSVRETEALARKAPNLSAGKSKGGRPPRVKDTDTQALESDLSSVLGLDVSIDHRGSTGTLTITYATLEQLDDLCNRLTRGI

The variants in this experiment derive from B1. Nature of the experiment: one-hybrid fitness for binding parS DNA (scaled: cognate 1, non-cognate 0); higher = stronger binding. The following applies: with parS DNA site. In outline: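 Values were rescaled so that cognate is 1 and non-cognate is 0. Each is a fitness, the log change in a variant's read ratio to wild type from Illumina reads of plasmids before and after selection, with three replicate libraries pooled and variants under 10 reads dropped. Selection of the Caulobacter ParB libraries, four specificity codons randomised, used E. coli USO with a HIS3 reporter, site 19 bp from the promoter, on M9-minus-histidine with 0.1 mM IPTG and 5 mM 3-AT for 48 hours at 37°C.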
With QDYV, the “one-hybrid fitness for binding parS DNA” value was no more than 0.2. For VSHT the value was no more than 0.2; for KTMS, no more than 0.2; for EVAF, no more than 0.2. For the variant RNQN, the “one-hybrid fitness for binding parS DNA” value amounted to 0.284. Consider RNQD, for which the “one-hybrid fitness for binding parS DNA” value is no more than 0.2. Regarding RNWC, the “one-hybrid fitness for binding parS DNA” value was 0.569.

Consider DNWC, for which the “one-hybrid fitness for binding parS DNA” value was no more than 0.2. For RNQC the value was 0.82. As for RNWR, the “one-hybrid fitness for binding parS DNA” value is no more than 0.2. Take TLDS: the “one-hybrid fitness for binding parS DNA” value was no more than 0.2.

Regarding ARHI, the “one-hybrid fitness for binding parS DNA” value is no more than 0.2.

As for RLKT, the “one-hybrid fitness for binding parS DNA” value came to 0.799. Take RLVP: the “one-hybrid fitness for binding parS DNA” value is no more than 0.2. With RLVT, the “one-hybrid fitness for binding parS DNA” value came out at 0.844.

Regarding RLVD, the “one-hybrid fitness for binding parS DNA” value was no more than 0.2. Turning to RLKK, the “one-hybrid fitness for binding parS DNA” value is no more than 0.2. As to RLKR, the “one-hybrid fitness for binding parS DNA” value was no more than 0.2. For PSIF the value was no more than 0.2; for TTMY, no more than 0.2. IRGH: the “one-hybrid fitness for binding parS DNA” value was no more than 0.2. Take RNET: the “one-hybrid fitness for binding parS DNA” value worked out at 0.498. Turning to RNNY, the “one-hybrid fitness for binding parS DNA” value came to 0.434. For the variant RNNE, the “one-hybrid fitness for binding parS DNA” value was no more than 0.2.

Take RNDT: the “one-hybrid fitness for binding parS DNA” value was found to be 0.562. For RNNT, the “one-hybrid fitness for binding parS DNA” value worked out at 0.785.

On to RNDF, for which the “one-hybrid fitness for binding parS DNA” value is no more than 0.2. With PRSW, the “one-hybrid fitness for binding parS DNA” value was no more than 0.2. Turning to AEDR, the “one-hybrid fitness for binding parS DNA” value was no more than 0.2. For SKLC the value was no more than 0.2; for RKAA, 0.62; for DKAA, no more than 0.2. With NKAA, the “one-hybrid fitness for binding parS DNA” value is no more than 0.2. For the variant RKFA, the “one-hybrid fitness for binding parS DNA” value is 0.549. For HLVN the value was no more than 0.2. EADC: the “one-hybrid fitness for binding parS DNA” value was no more than 0.2. On to DFRC, for which the “one-hybrid fitness for binding parS DNA” value is no more than 0.2.

In the case of RFQY, the “one-hybrid fitness for binding parS DNA” value was 0.462.

As for RFQC, the “one-hybrid fitness for binding parS DNA” value came out at 0.925.

Take RFWR: the “one-hybrid fitness for binding parS DNA” value is no more than 0.2. For the variant RFWF, the “one-hybrid fitness for binding parS DNA” value is no more than 0.2. For RFWC the value was 0.697. Consider RFRP, for which the “one-hybrid fitness for binding parS DNA” value is no more than 0.2. Take RFRC: the “one-hybrid fitness for binding parS DNA” value was determined as 0.969.

As for RFLC, the “one-hybrid fitness for binding parS DNA” value came out at 0.85. As to NFLC, the “one-hybrid fitness for binding parS DNA” value was no more than 0.2.

Consider DFLC, for which the “one-hybrid fitness for binding parS DNA” value is no more than 0.2. Turning to DFQC, the “one-hybrid fitness for binding parS DNA” value was no more than 0.2.

Consider SDQF, for which the “one-hybrid fitness for binding parS DNA” value is no more than 0.2. For ENRG the value was no more than 0.2. Regarding CYNT, the “one-hybrid fitness for binding parS DNA” value is no more than 0.2. On to LSAC, for which the “one-hybrid fitness for binding parS DNA” value was no more than 0.2.

Turning to TCKK, the “one-hybrid fitness for binding parS DNA” value is no more than 0.2. In the case of CTYA, the “one-hybrid fitness for binding parS DNA” value was no more than 0.2. Turning to TRDK, the “one-hybrid fitness for binding parS DNA” value was no more than 0.2.

On to RFCD, for which the “one-hybrid fitness for binding parS DNA” value is no more than 0.2. For RFSC the value was 0.935.

For the variant NFHC, the “one-hybrid fitness for binding parS DNA” value is no more than 0.2. Take RFHC: the “one-hybrid fitness for binding parS DNA” value is 0.925. In the case of DFSC, the “one-hybrid fitness for binding parS DNA” value is no more than 0.2. On to DFHC, for which the “one-hybrid fitness for binding parS DNA” value was no more than 0.2. On to NFCC, for which the “one-hybrid fitness for binding parS DNA” value is no more than 0.2. Consider RFCC, for which the “one-hybrid fitness for binding parS DNA” value came out at 0.87. Take DFYC: the “one-hybrid fitness for binding parS DNA” value was no more than 0.2. Consider RFSD, for which the “one-hybrid fitness for binding parS DNA” value was no more than 0.2. RFYC: the “one-hybrid fitness for binding parS DNA” value stood at 0.867. On to RFYN, for which the “one-hybrid fitness for binding parS DNA” value was determined as 0.357. WVLH: the “one-hybrid fitness for binding parS DNA” value is no more than 0.2. Take GNCC: the “one-hybrid fitness for binding parS DNA” value is no more than 0.2. Consider TRHF, for which the “one-hybrid fitness for binding parS DNA” value was no more than 0.2. Turning to VVNG, the “one-hybrid fitness for binding parS DNA” value was no more than 0.2. For the variant TLTV, the “one-hybrid fitness for binding parS DNA” value is no more than 0.2. With PSGP, the “one-hybrid fitness for binding parS DNA” value was no more than 0.2.

Regarding WTLF, the “one-hybrid fitness for binding parS DNA” value was no more than 0.2. For the variant RFKH, the “one-hybrid fitness for binding parS DNA” value stood at 0.252. For RFKS the value was 0.9; for RFVH, no more than 0.2; for RFVD, no more than 0.2. With RFVS, the “one-hybrid fitness for binding parS DNA” value worked out at 0.892.

With RFKN, the “one-hybrid fitness for binding parS DNA” value is 0.441.

With VTDM, the “one-hybrid fitness for binding parS DNA” value was no more than 0.2. As to VYTF, the “one-hybrid fitness for binding parS DNA” value is no more than 0.2. With PGDI, the “one-hybrid fitness for binding parS DNA” value was no more than 0.2. Regarding KILR, the “one-hybrid fitness for binding parS DNA” value was no more than 0.2.

RKAP: the “one-hybrid fitness for binding parS DNA” value was no more than 0.2. Consider RKFS, for which the “one-hybrid fitness for binding parS DNA” value is 0.927. On to RKAD, for which the “one-hybrid fitness for binding parS DNA” value was no more than 0.2. With RKFP, the “one-hybrid fitness for binding parS DNA” value was no more than 0.2. Consider RKAS, for which the “one-hybrid fitness for binding parS DNA” value worked out at 0.832.

Turning to RKFN, the “one-hybrid fitness for binding parS DNA” value is 0.295. For QHMA the value was no more than 0.2; for SVPY, no more than 0.2; for WRWT, no more than 0.2. For FLPQ the value was no more than 0.2. WSPS: the “one-hybrid fitness for binding parS DNA” value was no more than 0.2. In the case of QVPW, the “one-hybrid fitness for binding parS DNA” value was no more than 0.2. RLFN: the “one-hybrid fitness for binding parS DNA” value worked out at 0.395.

As to RLAS, the “one-hybrid fitness for binding parS DNA” value came out at 1. As to RLFS, the “one-hybrid fitness for binding parS DNA” value was 1.03. As to RLAP, the “one-hybrid fitness for binding parS DNA” value is no more than 0.2. As for RLFD, the “one-hybrid fitness for binding parS DNA” value was no more than 0.2.

With RLAH, the “one-hybrid fitness for binding parS DNA” value is no more than 0.2.

On to HRSG, for which the “one-hybrid fitness for binding parS DNA” value was 0.277.

In the case of QDER, the “one-hybrid fitness for binding parS DNA” value was no more than 0.2. QMYS: the “one-hybrid fitness for binding parS DNA” value was no more than 0.2. As to YWTY, the “one-hybrid fitness for binding parS DNA” value is no more than 0.2.

For the variant IAWK, the “one-hybrid fitness for binding parS DNA” value is no more than 0.2. For PACN the value was no more than 0.2; for RQKQ, no more than 0.2.

On to RQKF, for which the “one-hybrid fitness for binding parS DNA” value worked out at 0.328. With RQVT, the “one-hybrid fitness for binding parS DNA” value is 0.678.

RQVH: the “one-hybrid fitness for binding parS DNA” value was no more than 0.2.

For the variant RQVP, the “one-hybrid fitness for binding parS DNA” value is no more than 0.2.

As to RQKT, the “one-hybrid fitness for binding parS DNA” value is 0.819. For the variant FSNE, the “one-hybrid fitness for binding parS DNA” value is no more than 0.2. Take TTGM: the “one-hybrid fitness for binding parS DNA” value is no more than 0.2. For ILAP the value was no more than 0.2.

ELIG: the “one-hybrid fitness for binding parS DNA” value is no more than 0.2. For HFGL, the “one-hybrid fitness for binding parS DNA” value was no more than 0.2. With DNSG, the “one-hybrid fitness for binding parS DNA” value is no more than 0.2.

Turning to DNPA, the “one-hybrid fitness for binding parS DNA” value is no more than 0.2. Regarding RPIT, the “one-hybrid fitness for binding parS DNA” value was no more than 0.2. RHPT: the “one-hybrid fitness for binding parS DNA” value was found to be 0.336. Turning to RSPT, the “one-hybrid fitness for binding parS DNA” value turned out to be 0.372. On to REIT, for which the “one-hybrid fitness for binding parS DNA” value is no more than 0.2.

With RHIH, the “one-hybrid fitness for binding parS DNA” value was no more than 0.2. Take RHIT: the “one-hybrid fitness for binding parS DNA” value came to 0.581. On to RSIT, for which the “one-hybrid fitness for binding parS DNA” value is 0.628.

Regarding RCIT, the “one-hybrid fitness for binding parS DNA” value was 0.78. Consider RGIT, for which the “one-hybrid fitness for binding parS DNA” value was 0.278.

Turning to YPCV, the “one-hybrid fitness for binding parS DNA” value was no more than 0.2. ALRC: the “one-hybrid fitness for binding parS DNA” value is no more than 0.2. As to TRWA, the “one-hybrid fitness for binding parS DNA” value was no more than 0.2.

On to AHIG, for which the “one-hybrid fitness for binding parS DNA” value is no more than 0.2. As to RVSH, the “one-hybrid fitness for binding parS DNA” value is no more than 0.2.

With RVGC, the “one-hybrid fitness for binding parS DNA” value is 0.934. For RVWY the value was 0.49.

For RVSD, the “one-hybrid fitness for binding parS DNA” value was no more than 0.2. As to RVSC, the “one-hybrid fitness for binding parS DNA” value is 0.977. Consider RVQK, for which the “one-hybrid fitness for binding parS DNA” value is no more than 0.2. For RVQC the value was 0.983; for RVQM, 0.278; for RVWC, 0.963. For the variant RVWM, the “one-hybrid fitness for binding parS DNA” value was determined as 0.344.

RVGM: the “one-hybrid fitness for binding parS DNA” value worked out at 0.306.

Regarding RVGF, the “one-hybrid fitness for binding parS DNA” value worked out at 0.254. In the case of PWHI, the “one-hybrid fitness for binding parS DNA” value is no more than 0.2. As to EAGG, the “one-hybrid fitness for binding parS DNA” value is no more than 0.2. As to TACV, the “one-hybrid fitness for binding parS DNA” value is no more than 0.2. For YPGR the value was no more than 0.2; for TVMC, no more than 0.2; for GENW, no more than 0.2. With CIYR, the “one-hybrid fitness for binding parS DNA” value is no more than 0.2.
